Results published in PubChem BioAssay (NCI).
About 83,000 compounds went through this panel and 20% of them were active in at least one assay; those are over-represented in the sample as a whole.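 Treatment: one concentration, 48 hours, 96-well format. Scoring: percent growth, with anything below 10 considered active.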 A number with no mark means an inactive call. Active and inactive are the calls of the source.

Key:
Experiment in all cases: NCI-60 one-dose screen, 48 h (100 = growth as untreated, 0 = no growth, -100 = all killed)
Settings in all cases: 10 µM
T-47D breast = test system: T-47D breast
BT-549 breast = test system: BT-549 breast
MDA-MB-435 melanoma = test system: MDA-MB-435 melanoma
SW-620 colon = test system: SW-620 colon
MCF7 breast = test system: MCF7 breast
HCT-116 colon = test system: HCT-116 colon
HCC-2998 colon = test system: HCC-2998 colon
KM12 colon = test system: KM12 colon

Row | Structure (SMILES) | growth (T-47D breast) | growth (BT-549 breast) | growth (MDA-MB-435 melanoma) | growth (SW-620 colon) | growth (MCF7 breast) | growth (HCT-116 colon) | growth (HCC-2998 colon) | growth (KM12 colon)
1 | CCCCCCCOc1cccc(/C=C2/C(=O)N=C3SCCCN32)c1 | 0.89% (active) | 51.3% | 56.4% | 76.6% | 29.4% | 39.9% | 95.8% | 75.2%
2 | COc1ccc(C(=O)n2nc(CC(=O)NCc3ccccc3)nc2N)cc1 | 105% | 102% | 109% | 105% | 99.1% | 99.5% | 104% | 116%
3 | O=[N+]([O-])c1cc2ncccc2c2ncccc12 | 74.6% | 89.6% | 61.9% | 85.4% | 60.6% | 53.5% | 108% | 96.3%
4 | CCOC(=O)c1sc(Nc2ncccn2)nc1-c1ccccn1 | 41.8% | 89.2% | 103% | 95.6% | 7.18% (active) | 74.2% | 80.7% | 83%
5 | O=C1/C(=C/c2ccc([N+](=O)[O-])s2)Oc2ccc(Cl)cc21 | -34.9% (active) | -67.1% (active) | -60.4% (active) | -64.4% (active) | -26.7% (active) | -52.7% (active) | -74.8% (active) | -53.3% (active)
6 | C=CCn1c(C)nc2cc(Nc3nc(Nc4ccc5nc(C)n(CC=C)c5c4)c4ccccc4n3)ccc21 | -60.3% (active) | -84% (active) | -76% (active) | -76.2% (active) | -89.3% (active) | -96.5% (active) | -96.1% (active) | -93.2% (active)
7 | COc1ccc(-c2nnc(COc3ccc(NC(=O)Nc4cccc(C(F)(F)F)c4)cc3F)o2)cc1 | 34.8% | 82.7% | 61.6% | 54.3% | 88.7% | 56.7% | 50.9% | 24%
8 | Oc1ccc(Cn2cc3c(c2-c2ccccc2)CCc2cnoc2-3)cc1 | 78.4% | 101% | 72.7% | 98% | 105% | 92.7% | 102% | 91.5%
9 | COc1ccc(CCc2nc3cc(-c4c(C)noc4C)ccc3n2CCN2CCOCC2)cc1 | 28.2% | 81.4% | 26.1% | 26.6% | 34.5% | 31.1% | 47.3% | 33.6%
10 | COc1cc(-c2cc(/C=C/C(C)=O)[nH]n2)cc(OC)c1OC | 32.2% | 71.7% | 61.8% | 74.3% | 41% | 39% | 103% | 72%
11 | Cc1ccc2nc3[nH]c(=O)[nH]c(=O)c3c(N)c2c1 | 85.1% | 99.8% | 91.5% | 97.8% | 89.3% | 80.6% | 95.9% | 91%
12 | O=C(Nc1cccc(F)c1)Nc1cccc(Cl)c1 | 76.5% | 104% | 89.9% | 74% | 87.8% | 92.3% | 89.9% | 47.6%
13 | O=c1cc(CSc2nnc(-c3ccccc3)n2-c2ccc(F)cc2)c2ccc3ccccc3c2o1 | 76.7% | 102% | 112% | 104% | 99.5% | 86.5% | 86.9% | 95.8%
14 | CCC(O)c1ccc(Br)cc1NC(=O)c1cccc(Cl)c1 (stereo unspecified) | 20.8% | 42.7% | 16.9% | 13.8% | 14.4% | 20.7% | 19.1% | 26.3%
15 | O=C1CC[C@@H](C(=O)N[C@H]2CSSC[C@@H](C(=O)N/C=C/c3ccc(O)cc3)NC(=O)[C@H](Cc3ccccc3)NC(=O)[C@@H]3CCCN3C(=O)[C@@H]3CCCN3C2=O)N1 | 78.3% | 120% | 104% | 97.2% | 96.8% | 99.7% | 98.9% | 97.9%
16 | N#CN1CC[C@H](C(=O)Nc2ncc(-c3ccncc3)s2)C1 | -23.4% (active) | -14.7% (active) | 6.91% (active) | 7.08% (active) | 2.99% (active) | 1.83% (active) | 4.61% (active) | -1.2% (active)

Row | Structure (SMILES) | growth (T-47D breast) | growth (BT-549 breast) | growth (MDA-MB-435 melanoma) | growth (SW-620 colon) | growth (MCF7 breast) | growth (HCT-116 colon) | growth (HCC-2998 colon) | growth (KM12 colon)
17 | N#C/C(=C/c1cc([N+](=O)[O-])ccc1Cl)C(N)=O | 90.4% | 96.8% | 71.5% | 46.6% | 57.3% | 10% (active) | 106% | 91.5%
18 | O=C1/C(=C/c2ccc(O)cc2)Oc2ccc(Cl)cc21 | 72.2% | 63.1% | 82.5% | 103% | 43.2% | 65.7% | 101% | 101%
19 | CC(C)C[C@H](NC(=O)CCn1ccc2ccccc2c1=O)B(O)O | 27.6% | 43.4% | -39.6% (active) | 34.1% | 33.9% | 16.9% | 59.9% | 68.8%
20 | CNC(=O)c1cc(Oc2ccc(NC(=O)Nc3ccc(Cl)c(C(C)(C)C)c3)c(F)c2)ccn1 | 20.5% | 47.2% | 29.9% | 69.2% | 16% | 19.7% | 44.2% | 20.9%
21 | Cc1ncc([N+](=O)[O-])n1CCOc1ccc(C(=O)/C=C/c2ccc(C(F)(F)F)cc2)cc1 | 51.6% | 68.1% | 83.1% | 15.4% | 12.7% | -59% (active) | 95.9% | 14.5%
22 | NC(=O)C1CCCN(Cc2c[nH]c3ccccc23)C1 (stereo unspecified) | 92.8% | 105% | 108% | 99.5% | 101% | 103% | 100% | 102%
23 | C[C@H](NC(=O)[C@@H]1CSSC[C@@H](NC(=O)Cc2nc3ccccc3cc2O)C(=O)NCC(=O)N1C)c1ccccc1 | 77.1% | 83.8% | 70.7% | 94% | 51.7% | 44.7% | 94.9% | 56%
24 | CC(C)c1ncc(CO)n1Cc1c(Cl)cccc1Cl | 73.8% | 104% | 102% | 100% | 99.5% | 102% | 109% | 101%
25 | CCc1ccc(-c2nnc(COc3ccc(-c4nc5cc(Cl)c(Cl)cc5[nH]4)cc3OC)o2)cc1 | 43.6% | 105% | 65.2% | 53% | 15.4% | 1.36% (active) | 82.8% | 44.1%
26 | Oc1ccccc1-c1nnc(Cn2c(Cc3cccc4ccccc34)nc3ccccc32)o1 | 89.6% | 101% | 111% | 103% | 102% | 100% | 104% | 98.8%
27 | COc1ccc(-c2oncc2-c2cc(OC)c3c(c2)OCO3)cc1 | 34.7% | 2.88% (active) | -35.5% (active) | 16.4% | 18% | 14.1% | 56% | 31.3%
28 | O=S(=O)(NCl)c1ccccc1 | 92% | 102% | 98.9% | 107% | 85.5% | 101% | 97.3% | 102%
29 | CCCCCCCCCCCC(=O)NCCCN(C)C | 84.8% | 70.5% | 94.5% | 102% | 65.7% | 67.6% | 78.5% | 104%
30 | CCN(CC)c1ccc(/C=C/C2=[N+](C)c3ccccc3C2(C)C)c(C)c1 | -0.932% (active) | -13.2% (active) | -13.7% (active) | 18.7% | 3.87% (active) | 5.94% (active) | 23.3% | -34.7% (active)
31 | CCc1nn2c(-c3ccccc3)c(-c3cc(OC)c(OC)c(OC)c3)nc2s1 | 72.5% | 111% | 95.5% | 83.5% | 60.6% | 80.8% | 91.6% | 94.7%
32 | O=[N+]([O-])c1ccc(-c2nc(Cl)c3c(n2)CCCC3)o1 | 89.9% | 83.1% | 87.6% | 56.8% | 46.9% | 55.2% | 92.4% | 96.5%
